Screens (PubChem BioAssay)
RXFP1 antag: RXFP1 (human) relaxin receptor antagonism; HEK293-RXFP1, relaxin-stimulated cAMP HTRF, 30 min; hits give low values; activity change, negative = inhibition, % at 57.5 µM; hit rate 0.59% among 350,000;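 active means activity change of -60% or lower, but not beyond a set lower limit; inconclusive means change between -60% and -40%, or beyond the set limit; inactive means change above -40%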
Target sequence (Q9HBX9 whole entry, looked up): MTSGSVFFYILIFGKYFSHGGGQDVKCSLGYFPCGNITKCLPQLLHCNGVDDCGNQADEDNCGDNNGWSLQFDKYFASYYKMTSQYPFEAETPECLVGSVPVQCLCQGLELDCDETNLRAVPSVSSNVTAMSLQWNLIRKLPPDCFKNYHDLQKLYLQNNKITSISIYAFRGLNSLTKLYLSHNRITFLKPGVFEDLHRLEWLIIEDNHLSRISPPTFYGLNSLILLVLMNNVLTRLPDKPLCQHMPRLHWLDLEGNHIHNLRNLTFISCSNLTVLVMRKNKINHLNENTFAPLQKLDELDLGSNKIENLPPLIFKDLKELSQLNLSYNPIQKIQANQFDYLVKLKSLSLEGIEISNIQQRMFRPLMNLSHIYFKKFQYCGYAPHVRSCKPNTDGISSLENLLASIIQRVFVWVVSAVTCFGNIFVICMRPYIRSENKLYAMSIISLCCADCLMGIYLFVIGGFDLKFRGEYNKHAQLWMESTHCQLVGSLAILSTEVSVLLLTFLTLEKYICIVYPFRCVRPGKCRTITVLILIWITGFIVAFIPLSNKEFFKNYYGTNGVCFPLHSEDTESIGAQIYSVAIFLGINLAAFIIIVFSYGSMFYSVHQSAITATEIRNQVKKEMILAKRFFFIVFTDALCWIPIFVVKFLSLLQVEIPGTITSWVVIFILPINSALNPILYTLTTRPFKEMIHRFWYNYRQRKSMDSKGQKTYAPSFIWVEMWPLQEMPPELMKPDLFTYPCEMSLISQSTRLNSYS
gsp agonist: agonists of gsp mutant (McCune-Albright syndrome) | gsp mutant cells, cAMP HTRF, 30 min | Potency, µM (doses to about 76.9 µM), actives largely listed as activators | hit rate 0.13% among 340,000 | AID 624287; active means well fitted activation curve with a large enough effect; inconclusive means small, poorly fitted or top-dose-only effect, or another doubt; inactive means no such curve, though single readings can be large or run the other way; cell line not stated here;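 further: phosphodiesterase inhibitor Ro 20-1724 added with compounds to block cAMP breakdown; nearly all actives have a fitted effect of over 60% in size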
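Cells stably selected in G418 were plated at 2000/well, grown 16-24 hr, then given compounds in DMSO with the PDE inhibitor […] (300 uM solution added) for 30 min at 37C; cAMP was read by HTRF.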
gsp antag: gsp mutant antagonism. gsp-mutant cells, cAMP HTRF, 30 min. Potency, µM (highest dose often 76.9 µM), usual class: inhibitors. hit rate 0.4% among 340,000; calls by dose curve; cell line not stated here;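 further: intracellular cAMP measured with PDE inhibitor Ro 20-1724 present during compound exposure; nearly all actives have a fitted effect of over 65% in size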
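G418-selected cells were plated in DMEM/10% FBS for 16-24 h at 37C, then treated with compounds plus the PDE inhibitor […] (300 uM solution added) for 30 min at 37C. Intracellular cAMP was measured by HTRF after 30 min lysis at room temperature.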
RXFP1 agonist: activates the human relaxin receptor RXFP1. Potency, µM (doses to about 57.5 µM), hits mostly activators. hit rate 0.3% among 370,000. HEK293T-RXFP1 cAMP TR-FRET, 30 min; response scale: percent of porcine relaxin response, buffer zero; active means well fitted activation curve with a large enough effect; inconclusive means small, poorly fitted or top-dose-only effect; further: nearly all actives have a fitted effect of over 60% in size
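HEK293 cells stably expressing RXFP1, treated 30 min at 37C with compounds plus PDE4 inhibitor Ro 20174; cAMP measured by HTRF TR-FRET. Normalized to buffer and 29 nM porcine relaxin; EC50 by Hill fit.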
Numbers stand for hits; . = inactive; ? = inconclusive; / = no result shown; ! = not active in a repeat; [ ] = remark or other dose. Sampled rows, rich in hits. Any-hit rate of the full collection: about 0.9%.

SMILES	RXFP1 antag	gsp agonist	gsp antag	RXFP1 agonist
CCOCCCNCc1ccc(OC)cc1	.	.	.	.
Cc1ccc(C)c(CSc2cn(CC(=O)N3CCCCCC3)c3ccccc23)c1	.	/	/	.
Cc1ccc(S(=O)(=O)c2ccc([N+](=O)[O-])o2)cc1	-60	.	.	/
CNS(=O)(=O)c1cn(CC(=O)Nc2cccc(OC)c2)cc1S(=O)(=O)NC	.	/	/	.
NC(=O)c1ccc(NC(=O)CN2CCN(S(=O)(=O)c3ccc4c(c3)OCCO4)CC2)cc1	.	.	50µM	.
O=C(c1cccc(Oc2ccc([N+](=O)[O-])cc2Cl)c1)N1CCCCC1	.	.	.	.
CC1CCCN(CCCNC(=O)c2nn(C)c3c2CS(=O)(=O)c2ccccc2-3)C1 (configuration not stated)	-83.8	.	.	.
CCOc1ccc(-c2nnc(N3CCCCC3)c3ccccc23)cc1	.	.	50µM	.
COc1ccc(-c2nc3scc(CCNC(=O)c4cc(OC)cc(OC)c4)n3n2)cc1	.	/	/	.
CCCNC(=O)COC(=O)c1cc2c(=O)n3ccccc3nc2s1	.	11.2µM	.	?
O=C(COc1ccc(/C=N/NC(=O)C(=O)N2CCCCC2)cc1)Nc1ccccc1Cl	-73.1	.	.	.
CCc1ccc(CN(C)CC(=O)Nc2ccc3c(c2)CCC3)cc1	.	.	.	.
Fc1ccc(CN2CCN(c3ncnc4scc(-c5ccc(F)cc5)c34)CC2)cc1	-67.9	.	.	.
COc1cc(NS(=O)(=O)c2cc3c(cc2C)N(C)CCO3)cc(OC)c1OC	.	/	/	?
COc1cc(/C=C2/C(=N)N3OC(C)=CC3=NC2=O)ccc1OC(=O)c1ccco1	-74.7	.[15.4 µM]	.	.
Cc1ccc(C)c(-n2cc(CNCCCn3cccn3)c(-c3ccccc3)n2)c1	.	.[15.4 µM]	.	.
Cc1ccc(CNC(=O)CN(C)S(=O)(=O)c2ccc3c(c2)n(C)c(=O)c(=O)n3C)cc1	-68	.	.	.
COc1ccc(OC)c(C2C(C(=O)c3ccc(C)o3)=C(O)C(=O)N2c2cc(C)on2)c1 (configuration not stated)	.	?	.	?
Cc1ccc(-n2c(SCc3nc(-c4ccc(Cl)cc4)no3)nnc2-c2ccncc2)cc1	/	/	/	.
CCc1ccc(S(=O)(=O)c2nnn3c2nc(NC2CCCC2)c2sccc23)cc1	.	/	/	.
CCOc1ccccc1CNC(=O)CN1C(=O)c2cccnc2Oc2ccc(Cl)cc21	.	/	/	.
CCc1ccc(CNC(=O)C2COc3ccccc3C2)cc1 (configuration not stated)	.	/	/	.
N#Cc1c(N)nc2c3c(sc(=N)c2c1N)NC(=O)CC3c1c(F)cccc1Cl (configuration not stated)	.	.	.	?
CCN(CC)CCOC(=O)c1ccc(NC(=O)c2nn(-c3ccc(C)cc3)c(=O)c3c2c2ccccc2n3C)cc1	.	/	/	.
Cc1cccc(NC(=O)CSc2c3c(nc4ccccc24)CCC3)n1	.	?	.	.
SMILES	RXFP1 antag	gsp agonist	gsp antag	RXFP1 agonist
CCC(=O)c1ccc(OCC(=O)Nc2cccc(S(=O)(=O)N(C)c3ccccc3)c2)cc1	.	.	28.2µM	.
O=C1Nc2ccc(S(=O)(=O)Nc3ccccc3O)c3cccc1c23	.	/	/	.
COc1ccc(CNC(=O)c2nc(S(=O)(=O)Cc3ccccc3)ncc2Cl)cc1	-118.8!	.	?	.
O=C1CCSC2(C(=O)N(Cc3ccc(F)cc3)c3ccccc32)N1c1ccccc1 (configuration not stated)	-62	/	/	.
Cc1c(C(=O)OCC2CCCO2)[nH]c2c1C(=O)CC(c1ccc(N(C)C)cc1)C2 (configuration not stated)	.	.	39.8µM	.
C#C[C@]1(O)CCC2C3CCC4=CC(=O)CC[C@@H]4C3CC[C@@]21C (some centres not stated)	/	/	.	.
Cc1ccccc1CCNC(=O)c1ccc2c(c1)nc1n2CCC(C)C1 (configuration not stated)	.	/	/	.
Cc1[nH]n(-c2ccccc2)c(=O)c1/C=C1\C=NN=C1c1ccccc1	-109.9	.[15.4 µM]	?	.
CC(=O)N(c1ccccc1C)C1CCCC1	.	.[15.4 µM]	.	.
O=C(Nc1ccc([N+](=O)[O-])cc1)Nc1ccc(OC(F)F)c(Cl)c1	?	.	39.8µM	.
CC#C[C@]1(O)CC[C@H]2[C@@H]3CCC4=CC(=O)CCC4=C3[C@@H](c3ccc(N(C)C)cc3)C[C@@]21C	.	/	35.5µM	.
